According to PubChem BioAssay (Tox21):
Results filed as inconclusive are left out. Entries that show only a call come without a potency. Activity calls are given as the source filed them. Unless noted, calls come from the whole dose curve; as a rule, active = well fitted curve in the direction sought with a large enough effect in the repeat runs; inconclusive = weak or mixed curves; inactive = no such curve, though single readings can be large; an effect the other way counts as inactive or inconclusive.

Assays:
[1] = qHTS assay to identify small molecule agonists of the peroxisome proliferator-activated receptor delta (PPARd) signaling pathway - cell viability counter screen (AID 743211); note: nearly all actives have a fitted effect of over 55% in size; note: potency is the fitted concentration of half-maximal effect
How it was run: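 Multiplexed format: after the 2 h room-temperature LiveBLAzer B/G FRET step, CellTiter-Glo was added to the same wells. Luminescence after 30 min gave cell viability; compound exposure was 17 h at 37C.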

[2] = target: Peroxisome proliferator-activated receptor delta (Homo sapiens) (UniProt Q03181); test: qHTS assay to identify small molecule agonists of the peroxisome proliferator-activated receptor delta (PPARd) signaling pathway (AID 743212; calls by dose curve; note: potency is the fitted concentration of half-maximal effect)
Chain of Peroxisome proliferator-activated receptor delta (Homo sapiens) (Q03181 whole entry, looked up): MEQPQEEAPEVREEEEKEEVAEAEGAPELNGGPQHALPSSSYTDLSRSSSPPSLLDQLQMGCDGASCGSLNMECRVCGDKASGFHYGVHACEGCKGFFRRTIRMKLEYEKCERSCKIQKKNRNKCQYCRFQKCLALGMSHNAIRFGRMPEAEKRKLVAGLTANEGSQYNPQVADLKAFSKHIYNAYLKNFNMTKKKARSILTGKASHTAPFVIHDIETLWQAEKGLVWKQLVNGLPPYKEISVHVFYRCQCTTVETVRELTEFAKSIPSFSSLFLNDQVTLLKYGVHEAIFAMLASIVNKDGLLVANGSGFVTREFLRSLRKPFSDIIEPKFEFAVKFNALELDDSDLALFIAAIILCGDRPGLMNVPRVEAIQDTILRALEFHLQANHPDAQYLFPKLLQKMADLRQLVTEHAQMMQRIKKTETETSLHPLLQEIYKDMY
How it was run: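 Read-out: beta-lactamase FRET fluorescence after 2 h room-temperature incubation with LiveBLAzer B/G substrate. Cells were HEK293H carrying a UAS-bla reporter for PPARd, treated at 37 C with DMSO-dissolved compounds.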

[3] = qHTS assay to identify small molecule antagonists of the peroxisome proliferator-activated receptor delta (PPARd) signaling pathway - cell viability counter screen (AID 743213); note: nearly all actives have a fitted effect of over 50% in size
How it was run: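 CellTiter-Glo was added to PPARd-bla HEK293H wells following 17 h compound treatment in the presence of 300 nM L165041. Luminescence was recorded after 30 min at room temperature.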

[4] = target: Peroxisome proliferator-activated receptor delta (Homo sapiens) (UniProt Q03181); test: qHTS assay to identify small molecule antagonists of the peroxisome proliferator-activated receptor delta (PPARd) signaling pathway (AID 743215; active = well fitted inhibition curve with a large enough effect in the signal ratio in the repeat runs, not every such curve was filed as active; the % refers to the signal ratio;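 note: cells stimulated with agonist L165041 at 300 nM final during compound exposure; series mostly up to about 62 µM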)
How it was run: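 Screen format: qHTS, antagonist mode. HEK293H PPARd-bla cells received compound and 300 nM L165041 (final), 17 h, 37 C. Beta-lactamase detected via FRET substrate fluorescence, 2 h, room temperature.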

[5] = qHTS assay to identify small molecule agonists of the farnesoid-X-receptor (FXR) signaling pathway - cell viability counter screen (AID 743218); note: nearly all actives have a fitted effect of over 45% in size
How it was run: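 Same-well cytotoxicity check on FXR-UAS-bla HEK 293T cells: 5 h attachment, 16 h compound at 37 C, CellTiter-Glo luminescence read at room temperature after 30 min.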

[6] = qHTS assay to identify small molecule antagonists of the farnesoid-X-receptor (FXR) signaling pathway - cell viability counter screen (AID 743221; active = well fitted cell-killing curve with a large enough effect in the repeat runs, not every such curve was filed as active; note: nearly all actives have a fitted effect of over 50% in size)
How it was run: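 CellTiter-Glo, 30 min RT, luminescence; same wells as the LiveBLAzer FRET read. Cells: FXR-UAS-bla HEK 293T. Treatment: compound with chenodeoxycholic acid 50 uM final, 16 h at 37 C.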

[7] = target: Bile acid receptor (Homo sapiens) (UniProt Q96RI1); test: qHTS assay to identify small molecule antagonists of the farnesoid-X-receptor (FXR) signaling pathway (AID 743217; active = well fitted inhibition curve with a large enough effect in the signal ratio in the repeat runs, not every such curve was filed as active; the % refers to the signal ratio)
Chain of Bile acid receptor (Homo sapiens) (Q96RI1 whole entry, looked up): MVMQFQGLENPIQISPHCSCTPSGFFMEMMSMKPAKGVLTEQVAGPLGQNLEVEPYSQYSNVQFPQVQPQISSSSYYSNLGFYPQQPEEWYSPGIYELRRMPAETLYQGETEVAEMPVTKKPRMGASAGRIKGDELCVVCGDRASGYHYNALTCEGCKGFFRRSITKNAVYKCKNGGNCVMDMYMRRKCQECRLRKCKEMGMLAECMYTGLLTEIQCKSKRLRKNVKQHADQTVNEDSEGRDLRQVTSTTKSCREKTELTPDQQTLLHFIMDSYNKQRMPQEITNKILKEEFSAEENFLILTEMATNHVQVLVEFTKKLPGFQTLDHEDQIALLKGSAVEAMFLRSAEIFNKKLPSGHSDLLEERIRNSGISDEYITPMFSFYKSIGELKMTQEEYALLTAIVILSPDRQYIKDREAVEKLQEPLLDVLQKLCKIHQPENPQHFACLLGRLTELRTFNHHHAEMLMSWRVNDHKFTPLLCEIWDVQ
How it was run: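 Quantitative HTS, beta-lactamase reporter format: FXR-UAS-bla HEK 293T cells co-treated 16 h at 37 °C with compounds and 50 uM final chenodeoxycholic acid, then read by B/G FRET fluorescence.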

[8] = target: Bile acid receptor (Homo sapiens) (UniProt Q96RI1); test: qHTS assay to identify small molecule agonists of the farnesoid-X-receptor (FXR) signaling pathway (AID 743220; active = well fitted activation curve with a large enough effect in the signal ratio in the repeat runs, not every such curve was filed as active; the % refers to the signal ratio)
How it was run: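 FXR-UAS-bla HEK 293T cells carrying a UAS-driven beta-lactamase reporter were plated for 5 h at 37C/5% CO2, then exposed to DMSO-dissolved Tox21 10K compounds for 16 h at 37C. A LiveBLAzer B/G FRET substrate was loaded for 2 h at room temperature before fluorescence reading.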

[9] = target: Vitamin D3 receptor (Homo sapiens) (UniProt P11473); test: qHTS assay to identify small molecule agonists of the vitamin D receptor (VDR) signaling pathway (AID 743222; calls by dose curve)
Chain of Vitamin D3 receptor (Homo sapiens) (P11473 whole entry, looked up): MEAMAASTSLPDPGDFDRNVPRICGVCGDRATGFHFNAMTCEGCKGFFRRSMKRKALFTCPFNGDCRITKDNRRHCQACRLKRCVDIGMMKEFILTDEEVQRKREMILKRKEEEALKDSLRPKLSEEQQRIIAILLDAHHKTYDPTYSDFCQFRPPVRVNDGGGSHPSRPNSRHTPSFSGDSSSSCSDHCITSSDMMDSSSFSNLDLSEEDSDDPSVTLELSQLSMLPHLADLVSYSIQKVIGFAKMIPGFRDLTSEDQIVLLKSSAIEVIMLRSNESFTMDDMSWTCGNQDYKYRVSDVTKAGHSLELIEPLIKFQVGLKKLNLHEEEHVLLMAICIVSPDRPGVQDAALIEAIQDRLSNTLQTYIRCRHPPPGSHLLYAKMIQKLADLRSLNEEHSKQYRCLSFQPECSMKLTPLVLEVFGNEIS
How it was run: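 Using LiveBLAzer B/G FRET detection, agonism was scored in VDR-bla cells exposed overnight (16 h, 37C) to DMSO-dissolved compounds; substrate incubation was 2 h at room temperature.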

[10] = target: Vitamin D3 receptor (Homo sapiens) (UniProt P11473); test: qHTS assay to identify small molecule antagonists of the vitamin D receptor (VDR) signaling pathway (AID 743223; active = well fitted inhibition curve with a large enough effect in the signal ratio in the repeat runs, not every such curve was filed as active; the % refers to the signal ratio)
How it was run: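 After VDR-bla cells are plated and left 4 h at 37C, DMSO-dissolved compounds and 3 nM (final) calcitriol agonist are added. Incubation continues 16 h at 37C; FRET beta-lactamase substrate then develops 2 h at room temperature.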

SMILES | Potency [1] | Potency [2] | Potency [3] | Potency [4] | Potency [5] | Potency [6] | Potency [7] | Potency [8] | Potency [9] | Potency [10]
CC[C@]1(O)C[C@H]2CN(CCc3c([nH]c4ccccc34)[C@@](C(=O)OC)(c3cc4c(cc3OC)N(C=O)[C@H]3[C@@](O)(C(=O)OC)[C@H](OC(C)=O)[C@]5(CC)C=CCN6CC[C@]43[C@@H]65)C2)C1 | inactive | inactive | inactive | inactive | inactive | inactive | – | – | – | –
CC(C)=CCC/C(C)=C/CC/C(C)=C/C(=O)OCC(=O)[C@@]1(O)CC[C@H]2[C@@H]3CCC4=CC(=O)C=C[C@]4(C)[C@H]3[C@@H](O)C[C@@]21C | 23.7 µM (active) | – | – | – | – | – | – | – | – | –
CC(C)=CCC/C(C)=C/CC/C(C)=C/CCC(=O)OC/C=C(\C)CCC=C(C)C | inactive | inactive | inactive | inactive | inactive | inactive | – | – | – | –
O=C(O)CCCCCCCCCCCBr | inactive | inactive | inactive | inactive | inactive | inactive | – | – | – | –
CN1C(=O)OC(C)(C)C1=O | inactive | inactive | inactive | inactive | inactive | inactive | – | – | – | –
COc1ccccc1N1CCN(CCCCNC(=O)c2ccc(-c3ccc(C(C)=O)cc3)cc2)CC1 | inactive | inactive | inactive | inactive | inactive | inactive | inactive | inactive | inactive | inactive
Cc1cccc(N(C)C(=S)Oc2ccc3c(c2)CCC3)c1 | inactive | inactive | inactive | inactive | inactive | inactive | inactive | inactive | inactive | inactive
CC(C)C[C@H](NC(=O)[C@H](CCc1ccccc1)NC(=O)CN1CCOCC1)C(=O)N[C@@H](Cc1ccccc1)C(=O)N[C@@H](CC(C)C)C(=O)[C@@]1(C)CO1 | 0.237 µM (active) | – | – | – | – | – | – | – | – | –
c1ccc2sc(SN(C3CCCCC3)C3CCCCC3)nc2c1 | inactive | inactive | inactive | inactive | – | inactive | inactive | inactive | inactive | inactive
NNC(=O)CP(=O)(c1ccccc1)c1ccccc1 | inactive | inactive | inactive | inactive | inactive | inactive | – | – | – | –
CCCCCCCCOc1ccc(C(=O)O)cc1 | inactive | 7.67 µM (active) | inactive | inactive | inactive | inactive | inactive | – | – | inactive
Cc1ccccc1S | inactive | inactive | inactive | inactive | inactive | inactive | inactive | inactive | inactive | inactive
Cc1cc(O)ccc1O | inactive | inactive | inactive | inactive | – | inactive | inactive | inactive | inactive | inactive
O=C1NC(=O)c2cc([N+](=O)[O-])ccc21 | inactive | inactive | inactive | inactive | inactive | inactive | – | – | – | –
CC(C)(C)C(=O)C(=O)O | inactive | inactive | inactive | inactive | inactive | – | inactive | inactive | inactive | –
CCCCCCC(C)(C)C(=O)O | inactive | inactive | inactive | inactive | inactive | inactive | inactive | inactive | inactive | –
CCOC(=O)c1ccc(I)cc1 | inactive | inactive | inactive | inactive | inactive | inactive | inactive | inactive | inactive | inactive
O[C@@H]1CO[C@H]2[C@@H]1OC[C@@H]2O | inactive | inactive | inactive | inactive | inactive | inactive | inactive | inactive | inactive | inactive
C=C(C)C(=O)OCCOCCOC(=O)C(=C)C | inactive | inactive | inactive | inactive | – | inactive | inactive | inactive | – | inactive
CC(=O)Nc1ccc(C)cc1C | inactive | inactive | inactive | inactive | – | inactive | inactive | inactive | inactive | inactive
FC(F)(F)c1ccccc1Cl | inactive | inactive | inactive | inactive | inactive | inactive | inactive | inactive | inactive | inactive
CC(=O)Oc1ccc([N+](=O)[O-])cc1CCl | inactive | inactive | inactive | inactive | – | inactive | inactive | inactive | – | –
C=COCC(C)C | inactive | inactive | inactive | inactive | – | inactive | inactive | inactive | inactive | inactive
C(=C\c1ccccc1)/c1ccccc1 | inactive | inactive | inactive | inactive | – | inactive | inactive | inactive | inactive | inactive
CC(=O)OCC[N+](C)(C)C | inactive | inactive | inactive | inactive | – | inactive | inactive | inactive | inactive | inactive
Cc1cc(C)c(N)cc1C | inactive | inactive | inactive | inactive | inactive | inactive | inactive | inactive | inactive | inactive
CCC(C)COC(C)=O (stereo not given) | inactive | inactive | inactive | inactive | inactive | inactive | inactive | inactive | – | –
